CYP2C9 inh: human CYP2C9 inhibition; P11712; CYP2C9 Supersomes, luciferin-H conversion, luminescence; inhibition, % at 5 µM; actives 20% (n = 96,000);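 active = blocking of liver enzyme CYP2C9 beyond about 50% at 5 µM, limit read from the data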
CYP2C19 act: cytochrome P450 2C19 (human) activation. P33261. recombinant CYP2C19, luciferin-H EGE luminescence; active compounds read high; 0 = fully inhibited enzyme, 1 = untreated enzyme. activation factor at 5 µM. 96,000 tested, under 10 active. AID 1025;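 active = activation factor of at least 2 at 5 µM in the primary screen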
Target sequence (P33261 whole entry, looked up): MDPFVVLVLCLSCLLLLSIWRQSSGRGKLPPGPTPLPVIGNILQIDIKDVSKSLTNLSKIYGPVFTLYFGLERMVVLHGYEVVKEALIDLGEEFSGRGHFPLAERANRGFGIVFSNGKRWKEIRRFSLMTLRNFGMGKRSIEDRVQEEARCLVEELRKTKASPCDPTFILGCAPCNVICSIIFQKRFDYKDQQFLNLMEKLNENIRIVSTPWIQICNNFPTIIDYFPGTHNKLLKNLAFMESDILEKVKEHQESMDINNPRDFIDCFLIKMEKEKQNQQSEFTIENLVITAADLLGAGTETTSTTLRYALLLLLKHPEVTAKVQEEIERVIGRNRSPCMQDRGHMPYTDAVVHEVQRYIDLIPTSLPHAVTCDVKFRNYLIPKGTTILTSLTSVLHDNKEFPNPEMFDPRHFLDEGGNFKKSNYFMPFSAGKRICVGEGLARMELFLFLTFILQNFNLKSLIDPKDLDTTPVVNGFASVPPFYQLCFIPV
PostGolgi ctrl: growth of the yeast control strain, post-Golgi counter-screen; actives 5% (n = 98,000); efflux-deficient yeast background strain, growth absorbance A615, 16 h; inhibition, % at 10 µM
CYP2C19 inhib: human CYP2C19 inhibition; P33261; CYP2C19 Supersomes, luciferin-H EGE luminescence, 30 min; inhibition, % at 5 µM; actives 21% (n = 96,000);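 active = CYP2C19 inhibition above a set limit at 5 µM in the primary screen, cut at about 50% in these data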
PostGolgi yeast: growth inhibition of a yeast mutant, post-Golgi transport screen; actives 0.9% (n = 98,000); post-Golgi transport phenotypic cell assay; inhibition, % at 10 µM;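 also: yeast cells grown in 1536-well plates; yeast grown about 18 h at 30C before absorbance read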
CYP2C9 activ: activators of human CYP2C9. recombinant CYP2C9, luciferin-H conversion, luminescence; active compounds read high; factor 1 = untreated enzyme, 0 = blocked. AID 1024. actives 1.4% (n = 96,000). P11712. activation factor at 5 µM;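 active = activation factor of 2 or more for CYP2C9 at a 5 µM dose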
Of the large screens only hits and unclear results are named; the others gave an inactive call. Most compounds without a hit are left out; they make up all but 32% or so of the library. Rule as the data show it, unless noted: active = inhibition above about 30%; inactive = the rest.

CCOC(=O)c1ccc(NC(=O)c2ccc(CN3CCOCC3)cc2)cc1	PostGolgi yeast 94.1
Cc1ccc(-c2cc(C(=O)N3CCN(c4ncccn4)CC3)c3ccccc3n2)cc1	CYP2C9 inh 98, CYP2C19 inhib 94
COc1ccccc1C(OC(=O)c1cccs1)C(=O)NCC1CCCO1 (stereo unspecified)	none
O=C(CSc1nc(-c2ccc(F)cc2)cs1)N1CCc2ccccc21	none
CCOC(=O)Cn1nc(-c2ccc(Cl)cc2)ccc1=O	PostGolgi ctrl 36.5
O=C(Cn1cnc2sc(-c3ccccc3)cc2c1=O)NCc1ccco1	none
COc1ccc(C(=O)NCc2ccccc2OC)cc1	none (no result: CYP2C9 inh, CYP2C19 act, CYP2C19 inhib, CYP2C9 activ)
OCCNc1nc(Nc2ccccc2)nc(Nc2ccccc2)n1	CYP2C9 inh 66
CC(/C=C/c1ccccc1)=N\Nc1nc(-c2ccccc2)cs1	none
Cc1ccccc1C(=O)Oc1ccc(Sc2ccc(O)cc2)cc1	none
CCCc1[nH]nc2c1C(c1cccc(OC)c1)C(C#N)=C(N)O2 (stereo unspecified)	CYP2C9 inh 76, CYP2C19 inhib 73
Cc1nn(CC(=O)N2CCN(Cc3ccccc3)CC2)c(=O)c2ccccc12	CYP2C19 inhib 74.9
CNC(=O)C(=O)NCCc1ccc(Cl)cc1	none
COc1ccc(NC(=O)c2ccc(-n3cccn3)nc2)cc1	none
CCC1SC2=NC(C)=C(C(=O)OC)C(c3ccc(C)cc3)N2C1=O (stereo unspecified)	CYP2C9 inh 80, PostGolgi ctrl 42, CYP2C19 inhib 99
Cc1oc2c(C)c3oc(=O)c4c(c3cc2c1C)CCCC4	CYP2C9 inh 50.5, CYP2C19 inhib 95.9
NC(=O)Nc1ccc(Oc2c(F)c(F)c(F)c(F)c2F)cc1	none
O=C(CSc1nnc(-c2ccccc2)n1Cc1ccco1)Nc1ccc2c(c1)OCCO2	CYP2C9 inh 55, CYP2C19 inhib 56
CCOC(=O)C(C)Sc1ncc(-c2ccc(Cl)cc2)cn1 (stereo unspecified)	none
Cc1c(C(=O)Nc2ccc3c(c2)OCO3)sc2ncn(CC(=O)N3CC(C)CC(C)C3)c(=O)c12 (stereo unspecified)	CYP2C9 inh 79
N#CC1=C(Nc2ccccc2)SC=C(c2ccc(Cl)c(Cl)c2)N=C1N1CCOCC1	none
Cn1c(=O)c2cc(S(=O)(=O)NCCC(=O)NC3CCCCCCC3)ccc2n(C)c1=O	none
Cc1[nH]c2ccccc2c1CCNC(=O)c1ccc2c(c1[N+](=O)[O-])C(=O)c1ccccc1C2=O	CYP2C19 inhib 68.1
Cc1ccc(NS(=O)(=O)c2cc(C(=O)N3CCOCC3)ccc2C)cc1	PostGolgi yeast 48
O=C(CSc1ccc2nnc(-c3cccnc3)n2n1)NCc1ccc2c(c1)OCO2	none
CN(C(=O)c1ccc(-c2nn(C)c(=O)c3ccccc23)cc1)c1ccccc1	CYP2C9 inh 62
Cc1ccc(C)c(CN2CCCNC2=O)c1	none (no result: CYP2C9 inh, CYP2C19 act, CYP2C19 inhib, CYP2C9 activ)
N#CC(c1nc2ccccc2nc1N1CCCC1)S(=O)(=O)c1cccs1 (stereo unspecified)	CYP2C9 inh 74.8
Cn1c(-c2ccccc2)cnc1N	none
CC(C)(C)c1cc(CNC2CS(=O)(=O)C[C@@H]2O)cc(C(C)(C)C)c1O (stereo partly specified)	none
CS(=O)(=O)c1cnc(-c2ccccc2)nc1Oc1ccc(Cl)cc1	none
COc1cc(-c2nnc3sc(Cc4ccccc4)nn23)cc(OC)c1OC	CYP2C9 inh 52
O=C(Nc1ccccc1)N(Cc1ccccc1)Cc1ccccc1	none
CC(C)CNS(=O)(=O)c1ccc(CCC(=O)Nc2ccc3c(c2)OCCO3)cc1	CYP2C9 inh 58
Cc1oc(-c2ccc(Cl)cc2)nc1CN1CCC(C(=O)N2CCN(Cc3ccccc3)CC2)CC1	PostGolgi ctrl 33.3
O=C(Nc1ccc(Cl)cc1)N1CCCC1	none
NC(=O)C1(S(=O)(=O)c2ccccc2)CCCCC1	none
O=C1c2[nH]nc(-c3ccccc3O)c2C(c2ccccc2F)N1Cc1ccco1 (stereo unspecified)	CYP2C9 inh 94.9, CYP2C19 inhib 85.1
O=C(NCCCN1CCOCC1)C1CCC(=O)N1C1CCCCC1 (stereo unspecified)	none
Cc1nc(C(=O)N(C)C)nn1-c1cc(Cl)ccc1Cl	none
COc1ccc(/C=C(/C#N)S(=O)(=O)c2ccc(C)cc2)cc1	none
CCOC(=O)N1CCN(C(=O)CSc2nc3c(cnn3-c3ccc(Cl)cc3)c(=O)[nH]2)CC1	CYP2C9 inh 68
